PubChem BioAssay (NCATS)
Several values for one entry are separate records, joined by “and”; a condition that tells them apart may be missing. Equal entries are not always repeated. Results filed as inconclusive are left out. Where a call stands in place of a potency, no number is given. Unmarked numbers belong to inactive results. Activity calls are given as the source filed them. The call rests on the fitted dose curve; in most records, active means well fitted inhibition curve with a large enough effect; inconclusive means small, poorly fitted or top-dose-only effect; inactive means flat fitted curve, though single readings scatter.

Legend:
[1] = qHTS profiling for inhibitors of Plasmodium falciparum proliferation (AID 504749); further: nearly all actives have a fitted effect of over 60% in size; settings: P. falciparum in erythrocytes, SYBR Green DNA, 72 h
How it was run: (§1)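 In a 72 h erythrocytic culture (37 C, humidified, 5% CO2) at 2.5% hematocrit and 0.3% starting parasitemia, compounds were tested; SYBR Green I in detergent lysis buffer stained parasite DNA overnight.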

3D7 = assay: as above; settings: P. falciparum in erythrocytes, SYBR Green DNA, 72 h; series mostly up to 28.7 µM
How it was run: as §1

7G8 = assay: as above; settings: P. falciparum in erythrocytes, SYBR Green DNA, 72 h; series mostly up to 28.7 µM
How it was run: as §1

AS120 = assay: as above; settings: P. falciparum in erythrocytes, SYBR Green DNA, 72 h; series mostly up to 28.7 µM
How it was run: as §1

ATS189 = assay: as above; settings: P. falciparum in erythrocytes, SYBR Green DNA, 72 h; series mostly up to 28.7 µM
How it was run: as §1

C2A = assay: as above; settings: P. falciparum in erythrocytes, SYBR Green DNA, 72 h; series mostly up to 28.7 µM
How it was run: as §1

CP185 = assay: as above; settings: P. falciparum in erythrocytes, SYBR Green DNA, 72 h; series mostly up to 28.7 µM
How it was run: as §1

AA1029 = assay: as above; settings: P. falciparum in erythrocytes, SYBR Green DNA, 72 h; series mostly up to 28.7 µM
How it was run: as §1

ATS95 = assay: as above; settings: P. falciparum in erythrocytes, SYBR Green DNA, 72 h; series mostly up to 28.7 µM
How it was run: as §1

[2] = at 28.7 µM (top of the series), parasite line A
[3] = at 28.7 µM (top of the series), parasite line B
[4] = at 12.8 µM (top of the series), parasite line A
[5] = at 12.8 µM (top of the series), parasite line B
Potency means the concentration at half of the fitted maximal effect.

SMILES | Potency ([1]; parasite line A) | Potency ([1]; parasite line B) | Potency (3D7) | Potency (7G8) | Potency (AS120) | Potency (ATS189) | Potency (C2A) | Potency (CP185) | activity, negative = inhibition [1, 2] | activity, negative = inhibition [1, 3] | Potency (AA1029) | Potency (ATS95) | activity, negative = inhibition [1, 4] | activity, negative = inhibition [1, 5]
CNC(=O)Oc1ccc2c(c1)[C@]1(C)CCN(C)[C@@H]1N2C | 1.58 µM (active) | 2 µM (active) | 3.55 µM (active) | 2.24 µM (active) | 2 µM (active) | 2.24 µM (active) | 1.78 µM (active) | 1.58 µM (active) | – | – | – | – | – | –
CCC(=O)c1ccc(O)cc1 | – | – | inactive | inactive | inactive | inactive | inactive | inactive | 12.2% | 2.42% | inactive | inactive | – | –
O=c1cc(CO)occ1O | – | – | inactive | inactive | inactive | inactive | inactive | inactive | 1.47% | -0.837% | inactive | inactive | – | –
COc1ccc(Cl)cc1C(=O)NCCc1ccc(S(=O)(=O)NC(=O)NC2CCCCC2)cc1 | – | – | inactive | inactive | inactive | inactive | inactive | inactive | 10.8% | 8.21% | inactive | inactive | – | –
CCOC(=O)c1ccc(O)cc1 | – | – | inactive | inactive | inactive | inactive | inactive | inactive | 6.51% | -7.49% | inactive | inactive | – | –
O=C1OC(OC(=O)c2cccnc2Nc2cccc(C(F)(F)F)c2)c2ccccc21 (configuration not stated) | – | – | inactive | inactive | inactive | inactive | inactive | inactive | -4.18% | 2.45% | inactive | inactive | – | –
O=S(=O)(O)NC1CCCCC1 | – | – | inactive | inactive | inactive | inactive | inactive | inactive | 2.07% | 5.79% | inactive | inactive | – | –
O=C(O)COc1nn(Cc2ccccc2)c2ccccc12 | – | – | inactive | inactive | inactive | inactive | inactive | inactive | 1.43% | 10.4% | inactive | inactive | – | –
C#CCN(C)Cc1ccccc1 | – | – | inactive | inactive | inactive | inactive | inactive | inactive | – | – | inactive | inactive | 7.21% | -0.897%
O=C(O)c1ccccn1 | – | – | inactive | inactive | inactive | inactive | inactive | inactive | 0.929% | -26.4% | inactive | inactive | – | –
O=C1c2c(O)cccc2Cc2cccc(O)c21 | – | – | inactive | inactive | inactive | inactive | inactive | inactive | 14.6% | -4.21% | inactive | inactive | – | –
Cc1cccc(Nc2cc(Cl)nc(SCC(=O)O)n2)c1C | – | – | inactive | inactive | inactive | inactive | inactive | inactive | 11.5% | 13.9% | inactive | inactive | – | –
CC(=O)Oc1ccc(C2(c3ccc(OC(C)=O)cc3)C(=O)Nc3ccccc32)cc1 | – | – | inactive | inactive | inactive | inactive | inactive | inactive | 5.01% and 7.68% | 2.92% and 4.08% | inactive | inactive | – | –
CCCCCCCCCCCCOS(=O)(=O)O | – | – | inactive | inactive | inactive | inactive | inactive | inactive | 2.98% | -1.46% | inactive | inactive | – | –
CCCCOc1cc(C(=O)OCCN(CC)CC)ccc1N | – | – | inactive | inactive | inactive | inactive | inactive | inactive | – | – | inactive | – | 8.11% | 4.89%
CCOC(=O)[C@H](CCc1ccccc1)N[C@@H](C)C(=O)N1C(=O)N(C)C[C@H]1C(=O)O | – | – | inactive | inactive | inactive | inactive | inactive | inactive | 8.56% | 16.1% | inactive | inactive | – | –
